Hit rate of the full screen: of about 220,000 compounds, about 2,000 (0.91%) were called active. Roughly 2% stayed inconclusive and do not appear here. A selection follows. Results with a measured potency or affinity are listed apart. A number with no mark means an inactive call. No stated cut-off is given here; in the data, inconclusive means inhibition above about 80% without an active follow-up result; inactive means below that; test concentration not stated here.

This experiment in a line: M. tuberculosis H37Rv growth inhibitors, H37Rv strain (AID 1626).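 Further: bacteria incubated seven days before Alamar blue readout; 0% = bacteria only wells and 100% = bacteria with antibiotic wells.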 Conditions: hits give high values, concentration not given here.
Turning to `O=C(CO/N=C/c1ccccc1OC(F)F)NCc1ccco1`, the inhibition – broadly, the drop in the measured response relative to a control, in per cent – was -2.9%. For `O=S(=O)(c1ccc(Cl)nc1)N1CCN(c2ncccn2)CC1`, the inhibition is -8.21%.

With `CN(C)CCCNc1ncc(C(F)(F)F)cc1Cl`, the inhibition was 4.38%. With `CC1=C(C(=O)Nc2ccc(C)cc2C)C(c2ccc(Cl)cc2)n2nc(C(=O)OC(C)C)nc2N1` (configuration not stated), the inhibition is 5.54%. In the case of `CN(C)CCCNC(=O)/C(=C\c1ccc(-c2cccc([N+](=O)[O-])c2)o1)NC(=O)c1ccccc1`, the inhibition is -5.38%.

Consider `CN(C)CCNC(=O)/C(=C/c1ccc(-c2ccc(Cl)cc2)o1)NC(=O)c1ccccc1`, for which the inhibition was 10.2%. As for `CN(C)CCNC(=O)/C(=C/c1ccc(-c2cccc(Cl)c2)o1)NC(=O)c1ccccc1`, the inhibition is 5.87%. Under `CN(C)CCCNC(=O)/C(=C\c1ccc(-c2ccc(Br)cc2)o1)NC(=O)c1ccccc1` stands 6.54%; under `COC(=O)C1=C(c2cc3ccccc3s2)C[C@@H]2CC[C@H]1N2C(=O)NCCCOC(C)C`, -2.33%.

Turning to `Cc1cccc(/N=C/c2c(C)[nH]n(-c3ccccc3)c2=O)n1`, the inhibition was -10.6%. In the case of `O=C(Cn1nc(CNc2ccc(Cl)cc2)[n+]2c1CCCCC2)c1ccccc1`, the inhibition is 9.42%.

`O=C(Cn1nc(CNc2ccc(Br)cc2)[n+]2c1CCCCC2)c1ccc([N+](=O)[O-])cc1`: the inhibition was 28.2%. Under `COC(=O)CN1C(=O)[C@@H]2[C@H](C1=O)[C@@H]1CC(C(=O)OC)=C[C@@H](C(=O)OC)[C@@H]3C1=C(C(=O)[C@@]3(C)NC(=O)c1ccccc1)[C@@H]2C` stands -6.86%; under `CS(=O)(=O)N(CCc1ccccc1)CC(=O)NCc1ccccc1Cl`, 6%; under `COc1ccc(CSc2nnc(C)n2N)cc1Br`, -9.64%. For the compound `COc1cc(/C=C(\NC(C)=O)C(=O)NC(C)(C)C)ccc1OC(C)=O`, the inhibition was -3%. As to `CCOC(=O)CSc1nc(C)cc(C)c1C#N`, the inhibition is -7.74%.

In the case of `COC(=O)CSc1nc(N)c(C#N)c(C(C)C)c1C#N`, the inhibition was 0.87%. In the case of `COC(=O)CSc1nc(N)c(C#N)c(-c2ccc(O)cc2)c1C#N`, the inhibition was -2.05%. Turning to `CCCOC(=O)CSc1nc(N)c(C#N)c(CC)c1C#N`, the inhibition was -6.1%.

Regarding `COc1ccc(N(CC(=O)Nc2c(C)n(C)n(-c3ccccc3)c2=O)S(=O)(=O)c2ccc(F)cc2)cc1`, the inhibition is -0.85%.

As for `CC(C)OC(=O)CSc1nnc(-c2cnccn2)n1-c1ccccc1`, the inhibition was -8.06%. As for `CC(NC(=S)Nc1ccc([N+](=O)[O-])cc1)c1ccncc1` (configuration not stated), the inhibition is 2.79%.

With `CC(C)(C)Nc1nc(SCc2ccccc2)nc(N2CCOCC2)n1`, the inhibition is 1.1%.

Take `O=C(NCc1ccco1)C(=O)NCC1OCCN1S(=O)(=O)c1ccc(F)cc1` (configuration not stated): the inhibition was 0.03%.

Regarding `Nc1c2c(nc3ccc(Br)cc13)N(c1ccccc1)CC2`, the inhibition was 14.3%. Under `Nc1c2c(nc3ccccc13)N(C1CCCCC1)CC2` stands 1.71%; under `CCOC(=O)c1cnn(-c2nc3c(C)cccc3s2)c1C`, -7.79%.

With `COC(=O)c1cnn(-c2nc3c(C)cccc3s2)c1C`, the inhibition was -0.32%. For `O=C(O)COCc1nc2ccccc2s1` the value was 0.38%. Under `CCCC(=O)N1CCN(c2ccc(NC(=O)c3ccc(Br)o3)cc2)CC1` stands -2.24%. Turning to `CC(=O)N1CCN(c2ccc(NC(=O)c3ccc(N4CCCC4)c([N+](=O)[O-])c3)cc2Cl)CC1`, the inhibition was 44.6%. With `CCCC(=O)N1CCN(c2ccc(NC(=O)c3cc4ccccc4o3)cc2Cl)CC1`, the inhibition is 11%.

As to `CCCC(=O)N1CCN(c2ccc([N+](=O)[O-])cc2Cl)CC1`, the inhibition was 6.77%. With `O=C(Nc1ccc(N2CCOCC2)c(Cl)c1)c1ccc(Br)o1`, the inhibition was 5.36%. For `O=C(Nc1cccc(Cl)c1N1CCCCC1)c1ccc(N2CCOCC2)c([N+](=O)[O-])c1` the value was 2.9%; for `CCCC(=O)N1CCN(c2ccc(NC(=O)c3ccco3)cc2)CC1`, -4.48%; for `O=C(Nc1cccc(Cl)c1N1CCOCC1)c1ccc([N+](=O)[O-])o1`, 1.19%. Turning to `O=C(O)c1ccc(NC(=O)C2C3CCC(C3)C2C(=O)O)cc1` (configuration not stated), the inhibition was 0.17%.

As for `Cn1nc(-c2ccccc2)cc1NC(=O)Nc1ccc(C(C)(C)C)cc1`, the inhibition was 8.89%. Consider `Cn1ncc(Br)c1NC(=O)Nc1ccc(OC(F)(F)F)cc1`, for which the inhibition is 5.76%. Consider `COc1ccc(S(=O)(=O)N2CCCC(C(=O)NCc3ccncc3)C2)cc1` (configuration not stated), for which the inhibition is -3.7%. In the case of `CN(C)/C=C/C(=O)c1ccc(N2CCN(c3ncc(C(F)(F)F)cc3Cl)CC2)cc1`, the inhibition is -11.4%. As to `CCOC1(OCC)C(c2ccc(N)cc2)C(C#N)(C#N)C1(OCC)OCC` (configuration not stated), the inhibition was -7.48%.

In the case of `CC(C)(C)S(=O)(=O)c1cnc(-c2ccccn2)nc1N`, the inhibition was -8.12%. `COc1ccc(-c2nnc(SCC#CCO)o2)cc1OC`: the inhibition is -8.82%. Regarding `O=C(OCC#CCSc1nnc(-c2cccc3ccccc23)o1)c1cccs1`, the inhibition is 60.9%. For `OCC#CCSc1nnc(-c2ccncc2)o1`, the inhibition was -1.67%.

`COc1ccc(-c2nnc(SCC(=O)c3cccs3)o2)cc1`: the inhibition is 12.7%. Under `O=C(CSc1nnc(-c2ccncc2)o1)c1cccc([N+](=O)[O-])c1` stands -6.49%; under `O=C(CSc1nnc(-c2cccs2)o1)c1cccs1`, 11.9%; under `O=C(NCCSc1ccccc1)c1ccccc1`, -18.6%. For the compound `O=C(c1ccco1)[C@@H]1[C@@H]2C(=O)N(c3ccccc3)C(=O)[C@@H]2C2c3ccccc3C=CN21` (some centres not stated), the inhibition is -13.4%.

With `COc1ccc(C)cc1S(=O)(=O)N(CC(=O)Nc1cccc([N+](=O)[O-])c1)c1ccccc1`, the inhibition is 0.46%. Under `Cc1cc(N2CCN(c3cccc(C)c3C)CC2)nc(-c2ccccc2)n1` stands 6.21%; under `CC(C)(C)C(=O)Nc1nnc(Cc2ccccc2)s1`, 10.8%; under `CCOC(=O)CSc1nc2ccccc2c(=O)n1CC(C)C`, 7.35%. Take `CCOC(=O)C1(CCOc2ccccc2)CCN(Cc2ccc(-n3cccn3)cc2)CC1`: the inhibition is 4.73%. Under `CCOC(=O)C1(CCOc2ccccc2)CCN(Cc2cccc(-n3cccn3)c2)CC1` stands -2.65%; under `CCc1cc2c(SCC(=O)N(CC)c3c(N)n(Cc4ccccc4)c(=O)[nH]c3=O)ncnc2s1`, 5.81%; under `Clc1ccc(-c2csc(N/N=C/c3ccc4c(c3)OCO4)n2)cc1`, 48.7%. For `CCNC(=O)Nc1nc2ccccc2s1` the value was 4.21%.

On to `Cc1ccc(OCCCCn2ccnc2)c(Cl)c1`, for which the inhibition was 56.8%.

In the case of `Cc1cccc(Cl)c1OCCCCn1ccnc1`, the inhibition was 3.12%.

With `Cc1cc(OCCCn2ccnc2)cc(C)c1Cl`, the inhibition is 16.8%. `Cc1cc(OCCCCn2ccnc2)cc(C)c1Cl`: the inhibition is 51.5%.

As for `O=C(CCN1C(=O)c2ccccc2C1=O)Nc1ccc(S(=O)(=O)N2CCOCC2)cc1`, the inhibition is -4.04%.

Take `Cc1cc(C)cc(OCC(O)CN2C(=O)NC(C)(C)C2=O)c1` (configuration not stated): the inhibition was -17.8%. On to `FC(F)(F)c1cccc(NC(=S)N2CCN(c3ccccc3)CC2)c1`, for which the inhibition was -3.11%.

In the case of `CC(NC(=O)Cn1cc(C(=O)C2CC2)c2ccccc21)c1ccccc1` (configuration not stated), the inhibition was 6.54%. For `CC(C)OC(=O)c1cc(C(=O)c2cc(Br)ccc2O)coc1=N` the value was -3.62%; for `COC(=O)c1cc(C(=O)c2cc(Cl)ccc2O)coc1=N`, 3.92%.

Take `Nc1nnc(SCC(=O)c2ccc([N+](=O)[O-])cc2)s1`: the inhibition was -6.55%. Take `COc1ccc(S(=O)(=O)N(C)c2ccc(C(N)=O)cc2)cc1`: the inhibition is 3%. Under `O=C(NCc1ccc2c(c1)OCO2)C1CC(=O)N(C2CCCCCCC2)C1` (configuration not stated) stands 5.14%; under `Cc1ccc(-c2nnc(-n3ncc(C#N)c3N)c3ccccc23)cc1C`, -8.25%. As for `COc1ccc2cc(C(=O)C3CCCN(C(=O)/C=C/c4ccccn4)C3)ccc2c1` (configuration not stated), the inhibition is 1.13%.

Turning to `COc1ccc(C2c3c(ncn(Cc4ccco4)c3=N)Oc3ccc4ccccc4c32)cc1` (configuration not stated), the inhibition is 38.6%. For `N=c1c2c(-c3ccccc3)c(-c3ccccc3)n(Cc3ccco3)c2ncn1CCO`, the inhibition was 20%. In the case of `COc1ccc(-c2oc3ncn(CCN4CCOCC4)c(=N)c3c2-c2ccc(OC)cc2)cc1`, the inhibition is -3.67%. Consider `N=c1c2c(-c3ccccc3)c(-c3ccccc3)n(Cc3ccco3)c2ncn1CCCO`, for which the inhibition is 15.2%. For the compound `CS(=O)(=O)N(CC(=O)Nc1ccccc1C(=O)N1CCCC1)c1cccc([N+](=O)[O-])c1`, the inhibition is 3.06%. Regarding `Cc1csc(Nc2cccc3ccccc23)n1`, the inhibition was 6.85%. Turning to `Cc1ccc(C(=O)Nc2ccccc2-c2ccccc2)cc1[N+](=O)[O-]`, the inhibition was 14.5%. Turning to `COC(=O)CSc1snnc1-c1ccc(F)cc1`, the inhibition was -0.55%. Under `Cc1nn(Cc2c(Cl)cccc2Cl)c(Cl)c1/C=N/NC(=O)c1cccnc1` stands -3.52%; under `CCc1ccc(NC(=O)C(NS(=O)(=O)c2cccc3nsnc23)c2ccccc2)cc1` (configuration not stated), -4.05%. Regarding `Cc1ccc(NC(=O)c2ccccc2)cc1OC(=O)c1ccccc1`, the inhibition is 6.17%. Take `Cc1cccc(C(=O)Nc2cccc(OC(=O)c3cccc(C)c3)c2)c1`: the inhibition is 11.6%.

Take `OCCN1CCN(CC(O)COc2ccc(Cl)cc2)CC1` (configuration not stated): the inhibition is 1.07%.

As for `OCCN1CCN(CC(O)COc2ccc(-c3ccccc3)cc2)CC1` (configuration not stated), the inhibition was 5.51%. As for `Cc1ccc(CS(=O)(=O)CCC(=O)NCCC2=CCCCC2)cc1`, the inhibition was 7.74%.

Source of the values: PubChem BioAssay AID1626 (SRMLSC, 2009).
